# Out of some 69,000 compounds screened, about 8,600 (12%) showed an effect of 50% or more. What follows is part of a selection rich in strong results, with near analogues and random picks from the rest.
# Tested on: Plasmodium berghei
# Assay: Screen against P. berghei liver stage (PbLuc), transformed with Luciferase, at 10uM
# Type: functional, HepG2
# Settings: tested at 10 uM
row,Structure (SMILES),INHIBITION
1,CC(C)=CCC1(CO)CCCN(S(=O)(=O)N2CCCC2)C1 (configuration not stated),91.2%
2,Cc1noc(C)c1S(=O)(=O)NC(=O)COc1ccc2c(c1)CCC2,45.3%
3,Cc1ccc(-c2cnn(CC(=O)NC(C)C)c2)cc1,45.7%
4,O=C(NCCNc1cnccn1)c1scnc1Cl,53.3%
5,CCN1CCN(C(=O)NCc2cccnc2-n2cccn2)CC1,33.8%
6,Cc1ccc(N2CCC3(CCCN(C(=O)c4cnccn4)C3)C2)nn1 (configuration not stated),18.5%
7,COCC(=O)N1CCC2(CCCN(Cc3cnn(C)c3)C2)C1 (configuration not stated),47.4%
8,C[C@@H]1CN(C(=O)C2CCS(=O)(=O)CC2)C[C@]1(C)O,-7.81%
9,CN(C)c1cc(C2CCCN(S(=O)(=O)C3CCCC3)C2)ccn1 (configuration not stated),54.4%
10,c1ccc(-n2cc(CNC3CCc4ncnn4C3)cn2)cc1 (configuration not stated),11.6%
11,COc1cccc(CN2CCC(CO)(Cc3ccc(Cl)cc3)CC2)c1O,85.4%
12,Cc1cc2n(n1)CC(CNC1CCN(Cc3ccncc3)CC1)CN2 (configuration not stated),16.1%
13,Cc1cc(C)cc(OCC(=O)N2CCC2)c1,-5.22%
14,CCn1cnnc1CNC(=O)N1CCN(CCc2ccccc2)CC1,23.4%
15,Cc1cc(C)nc(C2CCN(C3CCOCC3)C2)n1 (configuration not stated),-10.4%
16,COC[C@H]1CCCN1c1nccc(-c2cnn(-c3ccccc3C)c2)n1,78.5%
17,CCN(Cc1ccccc1C)S(C)(=O)=O,5.15%
18,COCC(=O)N1CCC(c2c(C(=O)N(C)C)sc3ncccc23)C1 (configuration not stated),9.54%
19,COc1ccc2c(c1)CC(NCc1cccc(OCC(N)=O)c1)CC2 (configuration not stated),43.4%
20,Cc1nc(C)n(CC2CCCN2Cc2coc(-c3cccs3)n2)n1 (configuration not stated),22.6%
21,O=C(NCc1cc(-c2ccccc2)no1)NC1CCCCNC1=O (configuration not stated),-24.8%
22,CNC(=O)c1ccc(C(=O)N2CCCC2c2cnn(C)c2)cn1 (configuration not stated),59.4%

row,Structure (SMILES),INHIBITION
1,CCOC(=O)N1CCC(NCC2CCN(c3cnn(C)c(=O)c3)C2)CC1 (configuration not stated),26.6%
2,Cc1nc2ccc(S(=O)(=O)Nc3c(C)nn(CC(=O)O)c3C)cc2s1,34.7%
3,Cc1ccoc1C(=O)NC1CCN(Cc2cccc3ccccc23)CC1,56.4%
4,O=C(CC1CCc2ccccc21)N1CCC(O)(c2cccnc2)CC1 (configuration not stated),6.83%
5,N#Cc1cccc(C(=O)N2CCN(c3ncccn3)CC2)c1,62.1%
6,CS(=O)(=O)N[C@H]1CN(C(=O)c2cscn2)[C@@H]2CCCO[C@H]12,60.2%
7,Clc1snnc1CN1CCN(c2nccs2)CC1,57.3%
8,Cc1cccc(COC[C@@H]2CC[C@H]3[C@H](CCN3Cc3ccco3)O2)n1,43.5%
9,COCCCNC(=O)Nc1cccc2c1CCN(S(C)(=O)=O)C2,17.5%
10,CC(C)(C)C(=O)NCC(=O)NCC1CCCS1 (configuration not stated),91.1%
11,Cc1nc(COc2ccc(CNCC3CN(C)CCO3)cc2)cs1 (configuration not stated),32.4%
12,CCOCc1cnc2n1CCN(C(=O)c1cn(C)c3ccccc13)C2C (configuration not stated),57.5%
13,CC(=O)Nc1nc(CS(=O)(=O)CCCc2ccccc2)cs1,-25.2%
14,c1ccc(Cc2nc(C3CC3)nn2-c2ccc3c(c2)OCCO3)nc1,-52.4%
15,Cc1ncc2c(n1)CN(c1ncnc3[nH]ccc13)CC2,17.8%
16,COc1c(C)cnc(CN2CCOC(Cn3nc(C)cc3C)C2)c1C (configuration not stated),-21.7%
17,Cc1ccnc(C2CCN(C(=O)c3cnn(C)c3)C2)n1 (configuration not stated),48.4%
18,Cc1cc(Cl)ccc1C(=O)C1CCCN(Cc2cnc(N(C)C)s2)C1 (configuration not stated),83%
19,O=C(Nc1ccc(Cl)cn1)C1CCCN(CCc2ccccn2)C1 (configuration not stated),48.3%
20,Cc1ccc(NC(=O)c2n[nH]c(-n3cnnc3)n2)cc1,-5.59%
21,OC[C@H]1CCN(Cc2ccc3ccccc3n2)C[C@@H]1O,2.25%
22,CN(CC(=O)N1CCOCC(CO)C1)Cc1ccc(F)cc1 (configuration not stated),-12.1%

row,Structure (SMILES),INHIBITION
1,O=C1CC(c2ccsc2)c2c(n(C3CCOCC3)[nH]c2=O)N1 (configuration not stated),19%
2,CC(=O)N1CC(=O)N(c2cnn(C)c2)CC12CCN(Cc1ccco1)C2 (configuration not stated),29.7%
3,CN(CC(N)=O)C(=O)c1csc(Br)c1,-5.1%
4,c1cncc(CN2CCc3ncnc(NCCc4c[nH]cn4)c3CC2)c1,38.3%
5,CCCN(C(=O)CN1CCn2c(nnc2C2CC2)C1)C1=CCCCC1,18.7%
6,COCCN(CCOC)S(=O)(=O)N(C)Cc1ccncc1,56%
7,CCn1ncc2c1C(COC)CN(Cc1cccnc1)C2 (configuration not stated),-67.6%
8,CC(=O)Nc1nc(C(=O)N2CCCC2c2ccc(Br)cc2)cs1 (configuration not stated),26.4%
9,COc1cccc(N2CCN(C(=O)c3noc4c3CCCC4)CC2)c1,12.6%
10,c1cnc2[nH]c(C3CCNCC3)c(CN3CCOCC3)c2c1,6.32%
11,CC(=O)N1CCO[C@@H]2CN(S(=O)(=O)C3CC3)CC[C@@H]2C1,37.6%
12,CC(=O)NCc1cc2n(n1)CCN(Cc1cccc(CCN)c1)C2,-7.53%
13,CC(C)n1c(=O)c2ccccc2n(CCN2CCCCC2)c1=O,3.19%
14,CC(=O)N1CCC(Cc2cccc(-c3c(C)noc3C)n2)C1 (configuration not stated),8.53%
15,O=C(NC1CC1)[C@@H]1CCO[C@@H]2CCN(Cc3ccsc3)C[C@H]21,27.3%
16,O=C(NC1CCCC1)c1nc(COc2ccc3c(c2)OCO3)no1,62.9%
17,CC(=O)N1CCN(c2cc(C3CN(C(C)=O)CCO3)nc(C)n2)CC1 (configuration not stated),29.2%
18,COc1cccc(CCC(=O)N2CCN(CC(C)(C)O)CC2)c1,4.3%
19,CCSc1ccc(C(=O)N2CCCC2C(=O)N2CCOCC2)cn1 (configuration not stated),23.6%
20,CN(C)Cc1ccc(CNC(=O)NCC2(C)CCCS2)cc1 (configuration not stated),49.3%
21,c1cncc(COCc2nnc3n2CCN(Cc2ccco2)C3)c1,53.4%
22,CCn1[nH]c(C)c2c(C(F)(F)F)cc(=O)nc1-2,31.7%

row,Structure (SMILES),INHIBITION
1,CNc1oc(-c2ccc(OC)c(S(=O)(=O)N(C)C)c2)nc1C#N,8.46%
2,CC(C)NC(=O)[C@H]1C[C@H]2OCC[C@H]2N(Cc2ccc3ccccc3n2)C1,61.4%
3,CC(CC#N)n1ccc(C(F)(F)F)n1 (configuration not stated),-6.3%
4,CN(C)CCN1C(=O)CC[C@@H]2[C@H]1CCN2Cc1cccc(C#N)c1,49.7%
5,O=C(NCc1ccc(F)cc1)NCC(O)(c1cccs1)C1CC1 (configuration not stated),-11.8%
6,Cc1ccsc1C(=O)N1Cc2ncn(C)c2C(COCC2CC2)C1 (configuration not stated),11.4%
7,Cc1nc(C(=O)NS(=O)(=O)c2cccc(C#N)c2)cs1,61.1%
8,COc1c(C2CCCN2C(=O)c2c[nH]c3ncccc23)c(C)nn1C (configuration not stated),44.3%
9,Cc1ccc(-c2nc3cc(S(=O)(=O)N4CCCC4)ccc3n2C)o1,14.1%
10,CC(C)(C)C(=O)N1CC[C@@H]2[C@H](CC1)N(S(C)(=O)=O)CCS2(=O)=O,37.1%
11,CN(Cc1nc2c(cnn2C)c(=O)[nH]1)Cc1ccco1,-5.07%
12,CNc1ccnc(NCC(=O)Nc2cc(C)ccc2OC)n1,53%
13,CNC(=O)C1CN(C(=O)c2ccncc2)CCN(S(C)(=O)=O)C1 (configuration not stated),7.7%
14,CCc1c(C)sc2ncnc(N3C[C@H](O)[C@@H](N4CCCC4)C3)c12,48.5%
15,CC(=O)N1CCN(c2ccnc(C)n2)CC(COc2ccccc2)C1 (configuration not stated),1.11%
16,CCc1noc(CN2CCN(C(=O)C3CC3)CC2)n1,54.4%
17,c1cncc(COCC2C[C@@H]3OCCN(Cc4cccnc4)[C@H]3C2)c1 (some centres not stated),23.6%
18,Cc1nc(CSCc2ccc(OCC(F)(F)F)nc2)no1,40.7%
19,O=C(c1ccc(=O)[nH]n1)N(CCO)Cc1cc(Br)ccc1F,23.1%
20,CCc1c(C)sc2nc3n(CCN(C)C)nc(SC)n3c(=O)c12,30.5%
21,O=C(Cc1cccs1)NC1CCN(c2cccc(F)c2)CC1,4.71%
22,NCC1(c2cccc(F)c2)CCOCC1,50.2%

row,Structure (SMILES),INHIBITION
1,O=C(CCOc1ccccc1F)NC1CCCN(c2ccccn2)C1 (configuration not stated),-3.71%
2,O=C(CCn1cncn1)NCCOc1cccc(Cl)c1,10.7%
3,O=C(NCC1CC1)[C@@H]1CCO[C@@H]2CCN(Cc3ccco3)C[C@H]21,-22.8%
4,CN1CCNC(Cc2ccc(-c3ccccc3)cc2)C1=O (configuration not stated),23.2%
5,CCC(CC)NC(=O)Cn1cc(-c2ccccc2)cn1,48.4%
6,Cc1nc(CSCCC(=O)NCC(=O)NC(C)C)cs1,29.4%
7,Cc1cncc(C2CCCN2CC(N)=O)n1 (configuration not stated),35%
8,Cc1cccc(-n2nnnc2C2(NCc3ccco3)CCCCC2)c1,28.7%
9,Cc1ccc(N(CCC#N)C(=O)CN2CCCC2c2ccsc2)cc1C (configuration not stated),-10.75%
10,CN1CCN(CC2CC2)C(=O)c2cnc(N3CCCCC3)nc21,7.64%
11,CSc1cccc(CN2CCC(CCC(=O)NC3CC3)CC2)c1,35.4%
12,OC1(CN2CCCC2)CCCN(Cc2cnc(-c3ccco3)nc2)C1 (configuration not stated),61%
13,CS(=O)(=O)CCCSc1n[nH]c(-c2ccc3c(c2)CCC3)n1,-18.8%
14,Cc1cn2c(n1)CCC(NC(=O)CCCOCc1ccccc1)C2 (configuration not stated),53.4%
15,O=C(N1CCCCC1)N1CCN(c2ccc(Cl)nn2)C(=O)C1,30%
16,Cn1ncc(C(=O)N2CCN(C(=O)c3ccco3)CC2)c1Cl,36.5%
17,Cc1nc(C(C)C)sc1C(C)N(C)C(=O)c1ccc(=O)n(C)n1 (configuration not stated),-19.7%
18,CSc1nccn1-c1cccc(C(=O)NCC(F)(F)F)c1,18.2%
19,CCOc1ncccc1C(=O)N1CCCC(n2nc(C)cc2C)C1 (configuration not stated),0.0996%

# Reference: ChEMBL document CHEMBL4513216, “Probing the Open Global Health Chemical Diversity Library for Multistage-Active Starting Points for Next-Generation Antimalarials” (ACS Infect Dis, 2020)
